# Results reported in PubChem BioAssay (NCATS).
# “And” between values parts separate entries of the source, which are not always exact repeats. Equal entries are not always repeated. Records with an inconclusive call do not appear. The source holds several records for some structures; these can differ, active in one and inactive in another. The source made the active and inactive calls. Unless noted, calls come from the whole dose curve; as a rule, active = well fitted curve in the direction sought with a large enough effect; inconclusive = small, poorly fitted or top-dose-only effect, or another doubt; inactive = no such curve, though single readings can be large; an effect the other way counts as inactive or inconclusive.
# Key:
# [1] = molecular target: Hexokinase-4 (Homo sapiens) + Glucokinase regulatory protein (Homo sapiens) (UniProt P35557+Q14397); assay: qHTS assay for inhibitors of recombinant human GCK-GKRP interaction: HTRF assay (AID 743207);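 note: 0% = DMSO with GCK present and -100% = DMSO wells lacking GCK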
# Sequence of Hexokinase-4 (Homo sapiens) + Glucokinase regulatory protein (Homo sapiens) (P35557 whole entry, looked up): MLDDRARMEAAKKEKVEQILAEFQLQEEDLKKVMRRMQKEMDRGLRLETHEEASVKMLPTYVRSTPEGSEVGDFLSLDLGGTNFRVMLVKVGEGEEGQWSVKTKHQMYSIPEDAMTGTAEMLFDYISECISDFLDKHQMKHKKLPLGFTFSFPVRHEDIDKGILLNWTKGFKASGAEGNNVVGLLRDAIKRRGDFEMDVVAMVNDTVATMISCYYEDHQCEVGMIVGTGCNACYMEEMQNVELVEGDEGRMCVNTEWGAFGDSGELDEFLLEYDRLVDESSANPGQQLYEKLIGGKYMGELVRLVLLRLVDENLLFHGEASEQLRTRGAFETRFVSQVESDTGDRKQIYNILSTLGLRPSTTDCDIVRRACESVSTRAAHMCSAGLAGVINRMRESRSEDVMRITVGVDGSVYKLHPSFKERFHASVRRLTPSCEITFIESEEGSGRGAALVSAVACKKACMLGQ
# Sequence of Hexokinase-4 (Homo sapiens) + Glucokinase regulatory protein (Homo sapiens) (Q14397 whole entry, looked up): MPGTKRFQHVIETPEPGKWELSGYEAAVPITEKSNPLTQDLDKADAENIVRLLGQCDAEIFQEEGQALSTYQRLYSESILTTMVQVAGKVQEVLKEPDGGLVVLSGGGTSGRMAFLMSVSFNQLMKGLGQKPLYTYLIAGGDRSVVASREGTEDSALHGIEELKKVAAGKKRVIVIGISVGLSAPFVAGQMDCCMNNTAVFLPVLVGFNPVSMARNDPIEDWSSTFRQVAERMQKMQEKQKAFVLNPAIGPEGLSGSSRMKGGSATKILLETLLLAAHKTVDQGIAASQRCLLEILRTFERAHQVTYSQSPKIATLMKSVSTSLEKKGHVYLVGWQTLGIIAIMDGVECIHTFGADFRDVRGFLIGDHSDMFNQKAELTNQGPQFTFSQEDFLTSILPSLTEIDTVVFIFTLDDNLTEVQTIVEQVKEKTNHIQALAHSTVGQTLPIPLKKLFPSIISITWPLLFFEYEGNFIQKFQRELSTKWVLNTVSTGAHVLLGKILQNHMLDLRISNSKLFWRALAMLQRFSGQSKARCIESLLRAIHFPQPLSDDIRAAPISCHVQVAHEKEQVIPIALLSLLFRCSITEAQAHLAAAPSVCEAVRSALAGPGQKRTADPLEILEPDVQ
# How it was run: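 After 60 min equilibration at room temperature with anti-FLAG XL665 and anti-GST antibodies, FRET ratio (665/615 nm, excitation 320 nm) was read. Proteins: GST-GCK and FLAG-GKRP, each 5 nM, plus 2 uM S6P, pH 7.1 buffer; GCK-free wells define minimum signal.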
# [2] = qHTS profiling for inhibitors of Plasmodium falciparum (3D7) proliferation (AID 743322);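 note: infected erythrocytes exposed to compound for 72 h before lysis; 100% = DMSO vehicle wells and 0% = 0.29 µM artemisinin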; settings: P. falciparum 3D7 proliferation
# How it was run: (§1)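 Erythrocytes infected with P. falciparum (0.3% parasitemia, 2.5% hematocrit) incubated with compounds 72 h at 37 C, 5% CO2. Lysis with saponin/Triton buffer containing SYBR Green I, overnight at room temperature in the dark; DNA fluorescence (485/535 nm) normalised to 0.29 uM artemisinin and DMSO.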
# [3] = qHTS profiling for inhibitors of Plasmodium falciparum (DD2) proliferation (AID 743323; call rule not given here); settings: lower = more inhibition
# How it was run: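 1536-well qHTS; infected RBCs 0.3% parasitemia/2.5% Hct final; cpd 72 h 37 C 5% CO2; lysis buffer + SYBR Green I, o/n RT dark; FI 485/535; norm. to 0.29 uM artemisinin and DMSO, plate-stack corrected.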
# [4] = qHTS profiling for inhibitors of Plasmodium falciparum (HB3) proliferation (AID 743324); settings: Plasmodium falciparum HB3 blood-stage proliferation;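 note: 100% = DMSO vehicle wells and 0% = artemisinin-treated control wells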
# How it was run: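 P. falciparum HB3 grown in erythrocytes (0.3% parasitemia, 2.5% hematocrit final) with compound for 72 h at 37 C, 5% CO2. Parasite DNA detected by SYBR Green after saponin/triton lysis overnight; normalized to 0.29 uM artemisinin and DMSO.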
# [5] = qHTS profiling of the MIPE4 collection as inhibitors of Plasmodium falciparum (3D7) proliferation (AID 743344; call rule not given here;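 note: scaled between DMSO vehicle wells and 0.29 µM artemisinin as full inhibition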); settings: P. falciparum 3D7 in erythrocytes, SYBR Green DNA fluorescence, 72 h; at 28.5 µM (top of the series) unless noted
# How it was run: as §1
# [6] = qHTS profiling of the MIPE4 collection as inhibitors of Plasmodium falciparum (DD2) proliferation (AID 743345; call rule not given here); settings: P. falciparum Dd2 in erythrocytes, SYBR Green DNA, 72 h; at 28.5 µM (top of the series) unless noted
# How it was run: as §1
# [7] = qHTS profiling of the MIPE4 collection as inhibitors of Plasmodium falciparum (DD2) proliferation (Rep 2) (AID 743346; call rule not given here); settings: P. falciparum Dd2 in erythrocytes, SYBR Green DNA, 72 h; at 28.5 µM (top of the series) unless noted
# How it was run: as §1
# [8] = qHTS profiling of the MIPE4 collection as inhibitors of Plasmodium falciparum (HB3) proliferation (AID 743347; call rule not given here;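 note: plate controls were DMSO vehicle wells for no effect and artemisinin wells for full effect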); settings: P. falciparum HB3 in erythrocytes, SYBR Green DNA, 72 h; at 28.5 µM (top of the series) unless noted
# How it was run: as §1
# [9] = High-throughput drug toxicity screening in the BPDCN cell line Gen2.2 (AID 1224824; call rule not given here;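 note: cells exposed to compounds for 48 h before reading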); settings: Gen2.2 BPDCN cells; at 45.8 µM (top of the series) unless noted
# How it was run: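 CellTiter-Glo luminescence read after 48 h compound exposure at 37 C defines viability; percent activity set with DMSO as 100% and bortezomib (9.2 uM final) as 0%. 500 exponentially growing cells per well, RPMI plus 10% FBS.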
# [10] = qHTS assay for measurement of the activity of small molecule inhibitors on Zika virus induced Caspase-3 activity in human iPSC derived neural progenitor cells (hNPCs) (AID 1224857); note: % of control where 0% means no effect; nearly all actives have a fitted effect of over 65% in size
# How it was run: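 hNPCs seeded 350 cells/well, cultured 16–20 h; compounds added 1 h before ZIKV (2 FFU/cell), 37 C 6 h. Caspase-Glo 3/7 luminescence after 30 min RT; % inhibition from induction scaled to uninfected (0%) and infected (100%) wells.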
# [11] = qHTS assay for measurement of the activity of small molecule inhibitors on Zika virus induced Caspase-3 activity in human astrocytoma cells (AID 1224859);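 note: plate controls were ZIKV-infected untreated cells for no effect and uninfected cells for full effect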
# How it was run: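 Luminescence read-out (Caspase-Glo 3/7, 30 min RT) of caspase activity in SNB-19 cells infected 6 h with ZIKV, 2 FFU/cell, after 1 h compound pretreatment; % inhibition from induction normalised to uninfected (0%) and infected (100%) wells.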
# [12] = qHTS Screen of the MIPE 4.0 Collection Against Ewings Sarcoma (TC32) (AID 1259256); note: nearly all actives have a fitted effect of over 45% in size; note: potency is the fitted concentration of half-maximal effect
# How it was run: (§2)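 Cells plated in serum-containing RPMI (5% FBS) and treated with compound dilutions for 48 h. Readout luminescent viability; normalization relied on vehicle (no inhibition) and media-only columns (full inhibition).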
# [13] = qHTS assay to identify small molecule inhibitors of chordoma cells - UCH-1 (AID 1259355); note: nearly all actives have a fitted effect of over 55% in size; note: potency is the fitted concentration of half-maximal effect
# How it was run: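 Seed 800 cells per well; incubate overnight at 37 C, 5% CO2. Add test compounds (15 concentrations), then the auranofin–topoisomerase-agent combination. Incubate 48hr, add CellTiter-Glo, wait 30min, read luminescence.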
# [14] = qHTS assay to identify small molecule inhibitors of chordoma cells - UCH-2 (AID 1259356); note: % is set by controls: 0 for no effect and ±100 for the full control effect
# [15] = qHTS Screen of the MIPE 4.0 Collection Against Ewings Sarcoma (RDES) (AID 1259252); note: nearly all actives have a fitted effect of over 35% in size; note: potency is the fitted concentration of half-maximal effect
# How it was run: as §2
# [16] = qHTS Assay for Identifying Gametocytocidal Compounds (AID 743244); note: potency is the fitted concentration of half-maximal effect;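 for max response: % is set by controls: 0 for no effect and ±100 for the full control effect; actives lower the fluorescent signal which means gametocytes are killed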; settings: P. falciparum 3D7 stage III-V gametocytes, alamarBlue, 72 h; max response: stronger effect = lower value
# How it was run: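 P. falciparum 3D7 stage III–V gametocytes (20,000 cells/well) were exposed to compounds for 72 h at 37 °C, 5% CO2. AlamarBlue was then added for 24 h; decreased resorufin fluorescence (Ex 525/Em 598 nm) indicated loss of viability.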
# [17] = qHTS assay for cell viability of HEK293 cells (AID 743288); settings: ATP luminescence (CellTiter-Glo), 18 h; max response: stronger effect = lower value; note: % is set by controls: 0 for no effect and ±100 for the full control effect; nearly all actives have a fitted effect of over 50% in size
# How it was run: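 Total intracellular ATP, measured with a luciferase-coupled reagent, indicates the number of viable HEK293 cells. Exposure to test chemicals lasts 18 h at 37 C in 1,536-well format at 2,000 cells/well.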
# [18] = qHTS Screen of the MIPE 4.0 Collection Against Ewings Sarcoma (EW8) (AID 1259255); note: potency is the fitted concentration of half-maximal effect; nearly all actives have a fitted effect of over 35% in size
# How it was run: as §2
compound,measurement,setting,value
C[C@H]1c2cccc(O)c2C(O)=C2C(=O)[C@]3(O)C(O)=C(C(N)=O)C(=O)[C@@H](N(C)C)[C@@H]3[C@@H](O)[C@@H]21,Potency,[1],inactive
same,remaining parasite growth % (stronger effect = lower value),[2]; at 28.7 µM (top of the series),16.9%
same,"activity, percent of control",[3]; at 28.7 µM (top of the series),12.8%
same,"remaining proliferation (% of control), lower = more inhibition",[4]; at 28.7 µM (top of the series),15.7%
same,"parasite growth, % of DMSO control",[5],6.81%
same,"parasite growth remaining, % of DMSO control (lower = more inhibition)",[6],28.6%
same,"parasite growth, % of control (lower = inhibition)",[7],14.3%
same,"growth, % of control",[8],12.4%
same,"cell viability, % of control (lower = more cytotoxic)",[9],12.3%
same,Potency,[10],inactive
same,Potency,[11],inactive
same,Potency,[12],inactive
same,Potency,[13],inactive
same,outcome,[14],inactive
CN(C)CCCN1c2ccccc2CCc2ccc(Cl)cc21,Potency,[1],inactive
same,"parasite growth, % of DMSO control",[5],19.3%
same,"parasite growth remaining, % of DMSO control (lower = more inhibition)",[6],12%
same,"parasite growth, % of control (lower = inhibition)",[7],24.6%
same,"growth, % of control",[8],21.5%
same,"cell viability, % of control (lower = more cytotoxic)",[9],29.4%
same,Potency,[10],inactive
same,Potency,[11],inactive
same,Potency,[15],0.662 µM (active)
same,Potency,[12],2.96 µM (active)
same,outcome,[14],inactive
OCCN1CCN(CCCN2c3ccccc3Sc3ccc(C(F)(F)F)cc32)CC1,Potency,[1],inactive
same,"parasite growth, % of DMSO control",[5],7.22%
same,"parasite growth remaining, % of DMSO control (lower = more inhibition)",[6],10.5%
same,"parasite growth, % of control (lower = inhibition)",[7],23.4%
same,"growth, % of control",[8],10.5%
same,"cell viability, % of control (lower = more cytotoxic)",[9],85.8%
same,Potency,[10],inactive
same,Potency,[11],inactive
same,Potency,[12],23.5 µM (active)
same,Potency,[13],31.6 µM (active)
Clc1ccc2c(c1)C(N1CCNCC1)=Nc1ccccc1O2,Potency,[1],inactive
same,Potency,[16],0.794 µM (active)
same,max response,[16],-3.09% (inactive)
same,"parasite growth, % of DMSO control",[5],50.7%
same,"parasite growth remaining, % of DMSO control (lower = more inhibition)",[6],28.9%
same,"parasite growth, % of control (lower = inhibition)",[7],27.9%
same,"growth, % of control",[8],67.9%
same,"cell viability, % of control (lower = more cytotoxic)",[9],72.6%
same,Potency,[10],inactive
same,Potency,[11],inactive
same,Potency,[15],10.5 µM (active)
same,Potency,[12],18.7 µM (active)
same,outcome,[14],inactive
Cc1ccc(-c2cc(C(F)(F)F)nn2-c2ccc(S(N)(=O)=O)cc2)cc1,max response,[17],-4.48% (inactive)
same,remaining parasite growth % (stronger effect = lower value),[2]; at 28.7 µM (top of the series),17.6%
same,remaining parasite growth % (stronger effect = lower value),[2]; at 57.5 µM (top of the series),11.7%
same,"activity, percent of control",[3]; at 28.7 µM (top of the series),45.8%
same,"activity, percent of control",[3]; at 57.5 µM (top of the series),21.2%
same,"remaining proliferation (% of control), lower = more inhibition",[4]; at 28.7 µM (top of the series),12.9%
same,"remaining proliferation (% of control), lower = more inhibition",[4]; at 57.5 µM (top of the series),16%
same,"parasite growth, % of DMSO control",[5],21.9%
same,"parasite growth remaining, % of DMSO control (lower = more inhibition)",[6],64.9%
same,"parasite growth, % of control (lower = inhibition)",[7],35%
same,"growth, % of control",[8],7.95%
same,"cell viability, % of control (lower = more cytotoxic)",[9],250%
same,Potency,[10],inactive
same,Potency,[11],inactive
same,Potency,[15],4.18 µM (active)
same,Potency,[18],20.9 µM (active)
same,Potency,[12],11.8 µM (active)
same,Potency,[13],inactive
same,outcome,[14],inactive
Fc1ccc([C@@H]2CCNC[C@H]2COc2ccc3c(c2)OCO3)cc1,Potency,[1],inactive
same,"parasite growth, % of DMSO control",[5],35.7%
same,"parasite growth remaining, % of DMSO control (lower = more inhibition)",[6],39.5%
same,"parasite growth, % of control (lower = inhibition)",[7],34.6%
same,"growth, % of control",[8],58.5%
same,"cell viability, % of control (lower = more cytotoxic)",[9],66.2%
same,Potency,[10],inactive
same,Potency,[11],inactive
same,Potency,[15],inactive
COc1ccccc1OCCNCC(O)COc1cccc2[nH]c3ccccc3c12 (stereo unspecified),Potency,[1],inactive
same,"parasite growth, % of DMSO control",[5],16.5%
same,"parasite growth remaining, % of DMSO control (lower = more inhibition)",[6],17.9%
same,"parasite growth, % of control (lower = inhibition)",[7],20.7%
same,"growth, % of control",[8],5.04%
same,"cell viability, % of control (lower = more cytotoxic)",[9],167%
same,Potency,[10],inactive
same,Potency,[11],inactive
same,Potency,[12],inactive
same,Potency,[13],inactive
same,outcome,[14],inactive
Cc1cc(C(C)(C)C)cc(C)c1CC1=NCCN1,Potency,[1],inactive
same,max response,[16],3.97% (inactive) and -5.84% (inactive)
same,"parasite growth, % of control (lower = inhibition)",[7],17.1%
same,"cell viability, % of control (lower = more cytotoxic)",[9],20.6%
same,Potency,[10],inactive
same,Potency,[11],inactive
same,Potency,[15],inactive
same,Potency,[12],inactive
same,outcome,[14],inactive
